Where “and” joins values, the source holds several entries; their conditions need not be identical. Equal values may be shown once. Hit rate of the full screen: of about 59,000 compounds, about 1,500 (2.5%) were called active. Roughly 10% stayed inconclusive and do not appear here. Calls follow the shape of the dose curve; as a rule, active = well fitted inhibition curve with a large enough effect; inconclusive = small, poorly fitted or top-dose-only effect; inactive = flat fitted curve, though single readings scatter. Shown is part of a subset that was picked to be rich in actives. A structure can be active in one record and inactive in another.
Each molecule was assayed against N-terminal Xaa-Pro-Lys N-methyltransferase 1 (Homo sapiens) (UniProt Q9BV86) (assay: Primary qHTS for Inhibitors of N-terminal methyltransferase 1 (NTMT1): MTaseGlo Assay). Settings: NTMT1 MTase-Glo SAH luminescence, purified enzyme; series mostly up to 114 µM; activity change, negative = inhibition: at the top concentration.
Text: Assay Submitter (PI): Rong Huang Ph.D.
Purdue University, West Lafayette, IN 47907
The N-terminal methytransferase 1 is the first methyltransferase that methylates protein alpha-N-amines and plays an important role in regulating cell mitosis, chromatin interactions and DNA repair. It is observed to be over-expressed in various cancer patient tissues like malignant melanoma and colorectal cancer tissues. Knockdown of NTMT1 in cancer cells causes cell mitotic defects and enhances sensitivity to DNA damaging chemotherapeutics. […] These critical cellular processes in which NTMT1 is implicated, coupled with emerging links to cellular dysfunction, strengthen the inference that NTMT1 is a compelling novel anticancer target. Progress have been made in understanding the molecular properties of NTMT1 and the biological consequences of protein alpha-N-terminal methylation, but there are no specific small molecule probes available for NTMT1 to fully characterize its MTase activity. To address this unmet need, a panel of assay is created and established to enable quantitative high-throughput screening (qHTS) for novel, potent, and selective small molecule NTMT1 inhibitors. Two orthogonal qHTS that use different reagents (ThioGlo vs. MTaseGlo) are developed for primary robotic screening against the NCATS chemical library of more than 400,000 small molecules. Identified inhibitors are reacquired, validated, and further characterized.
MTaseGlo Assay is a luminescence screen that measure the activity of methyltransferases based on the reaction product S-adenosyl homocysteine (SAH). The substrate SAM is converted to SAH upon enzyme activation. MTase-Glo reagent and detection solution convert SAH to ATP and measure the light from the luciferase reaction.
Materials: NTMT1 enzyme, substrate SPKRIA, control peptide RCC1-6 is provided by the Huang laboratory.
SEQUENCE No. (e.g., 1, 2, 3, etc.); […] (e.g., Cells, Incubation, Reagent, etc.); VALUE; DESCRIPTION
1; Enzyme; 3 uL; Dispense enzyme mixture (final concentrations of 125 nM NTMT1 and 100 uM SAM) into Greiner 1536-well white / solid bottom assay plate (Greiner Bio One, Monroe, NC).
2; Compounds; 23 nL; Compounds and controls were transferred via a Kalypsys Pin Tool (Wako USA) equipped with a 1536-slotted pin array (Wako Automation, Richmond, VA)
3; Incubation; 15 min; Incubate at room temperature
4; Substrate; 1 uL; Dispense 1 uL of substrate at final concentration of 1 uM. Buffer solution was dispensed in control wells. The assay plate was covered with metal lids.
5; Incubation; 30 min; Incubate at room temperature, protected from lights.
6; Reagent; 1 uL; Dispensed 5x MTase-Glo detection reagent (R) into the assay plate. The plate was covered with metal lids.
7; Incubation; 30 min; Incubate the assay plates at room temperature in the dark to allow for SAH to be converted to ADP.
8; Reagent; 5 uL; Dispense 5 uL of 1x MTase-Glo Detection Solution (R) to allow for ADP to be converted to ATP which was then detected with a luciferase reaction.
9; Centrifuge; 15 sec; Centrifuge the assay plate for 15 seconds at 1000 RPM.
10; Incubation; 30 min; Assay plates were incubation at room temperature in the dark.
11; Detection; Luminescence; Plates were read on ViewLux detector (PerkinElmer). Data were normalized to no-enzyme (0% activity) and no-inhibitor (DMSO; 100%) controls, and the resulting percent inhibition data were fitted to a 4-parameter Hill equation using GraphPad Prism.
Also: nearly all actives have a fitted effect of over 65% in size.
Potency is read from the fitted curve at half-maximal effect.

N-terminal Xaa-Pro-Lys N-methyltransferase 1 (Homo sapiens), sequence (Q9BV86 whole entry, looked up): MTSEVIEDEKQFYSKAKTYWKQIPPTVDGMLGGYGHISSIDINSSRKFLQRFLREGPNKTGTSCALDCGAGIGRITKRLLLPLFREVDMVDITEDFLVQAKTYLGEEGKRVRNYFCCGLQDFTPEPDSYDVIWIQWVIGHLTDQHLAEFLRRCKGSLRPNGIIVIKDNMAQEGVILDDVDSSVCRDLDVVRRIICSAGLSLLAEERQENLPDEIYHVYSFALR

Row | SMILES | activity change, negative = inhibition | Potency
1 | CC(C)(C)NS(=O)(=O)c1cccc(Nc2nn3c(=O)c4ccccc4nc3s2)c1 | -9.01% [at 57.5 µM] (inactive) | 
2 | O=C(Nc1ncc(Cc2ccc(C(F)(F)F)cc2)s1)c1ccc(-c2ccc([N+](=O)[O-])cc2)o1 | 18.1% (inactive) | 
3 | CN(C)c1ccc(C(=O)NCC(=O)OC(C(=O)Nc2cc(C(F)(F)F)ccc2Cl)c2ccccc2)cc1 (stereo unspecified) | 6.51% [at 57.5 µM] (inactive) | 
4 | O=C(Nc1nc(-c2ccccc2)cs1)c1ccccc1-n1cnnn1 | -8.17% (inactive) | 
5 | CC(Cc1cnccn1)Nc1cnc2c(O)ccc(C(=O)O)c2c1 (stereo unspecified) | 28.5% (inactive) | 
6 | COc1ccc(-c2nc3c(c(SCC(=O)Nc4ccc(C(=O)O)cc4)n2)Cc2ccccc2O3)cc1 |  | 11.2 µM (active)
7 | COC(=O)c1ccc(NC(=O)CSc2n[nH]c(-c3ccccc3)n2)cc1 | 7.74% (inactive) | 
8 | C[S+](=O)([O-])c1ccc(-c2ccc(=O)n(CC(=O)NCCc3ccccc3)n2)cc1 | 15.9% (inactive) | 
9 | COc1ccc(C2Nc3cccc(OC)c3C(=O)N2Cc2ccccc2)cc1COc1ccc(NC(C)=O)cc1 (stereo unspecified) | 15.3% (inactive) | 
10 | CC(C)c1ccccc1-c1nc(NCc2ccc(-c3cccnc3)cc2)c2occc2n1 | 6.29% (inactive) | 
11 | CN(C)C/C=C/C(=O)Nc1ccc(C(=O)N2CCC[C@@H](Nc3ncc(Cl)c(-c4c[nH]c5ccccc45)n3)C2)cc1 | -19.5% (inactive) | 
12 | Oc1ccc(/C=C/c2c(F)cccc2F)c2cccnc12 | 8.34% [at 57.5 µM] (inactive) | 
13 | O=S(=O)(NCCCCCCNS(=O)(=O)c1c(F)cccc1F)c1ccc2c(c1)OCCO2 | 8.56% (inactive) | 
14 | Cn1c2cc(B(O)O)sc2c2cnn(Cc3ccccc3F)c(=O)c21 | 17.4% (inactive) | 
15 | OCc1cnc(SCc2ccc(F)cc2)n1Cc1ccc(F)cc1 |  | 89.1 µM (active)
16 | Cc1ccc(CNc2ccc(N3CCCCC3)cc2)cc1 | -28.2% (inactive) | 
17 | Nc1ncnc2c1c(I)cn2[C@@H]1C[C@H](N)[C@@H](O)[C@H]1O |  | 2.51 µM (active)
18 | O=C(Nc1ccc(-c2ccc(Cl)c(Cl)c2)cc1)C1=C(O)c2ccccc2S(=O)(=O)N1 | -13.1% [at 57.5 µM] (inactive) | 
19 | Cc1cc(C)n2ncc(C(=O)N3CCCC3)c2n1 | 15.8% (inactive) | 
20 | CC(C)(C)c1nc(-c2cccc(NS(=O)(=O)c3c(F)cccc3F)c2F)c(-c2ccnc(N)n2)s1 |  | inactive and 39.8 µM (active)
21 | O=C1CCc2cc(S(=O)(=O)Nc3cccc(Oc4ccccc4)c3)ccc2N1 | -1.41% (inactive) | 
22 | COc1cc(Nc2nc(-c3ccc(OC)c(OC)c3)nc3ccccc23)cc(OC)c1 | -8.03% (inactive) | 
23 | [O-][n+]1onc(-c2ccccc2)c1CO | -13.1% (inactive) | 

Row | SMILES | activity change, negative = inhibition | Potency
24 | C=CCNc1oc(-c2cccnc2)nc1C#N | 19.4% (inactive) | 
25 | O=C(Nc1ccc([S+](=O)([O-])Nc2nccs2)cc1)c1ccn[nH]1 | 0.211% [at 57.5 µM] (inactive) | 
26 | O=C(Nc1nc2c(s1)CCCC2)c1ccccc1F |  | 35.5 µM (active)
27 | CCOc1ccc(NC(=O)c2c(NC(=O)Cc3ccccc3)sc3c2CCCCC3)cc1 |  | 44.7 µM (active)
28 | COc1cccc(C(=O)Nc2ccc3oc(-c4ccc5ccccc5c4)nc3c2)c1 | 9.92% (inactive) | 
29 | COc1ccccc1-c1c[nH]c2ncc(-c3cncc(C(=O)N(C)C)c3)cc12 |  | 39.8 µM (active)
30 | FC(F)(F)c1cc(Cl)cc(-c2ccc(CNc3nc(-c4ccccc4C(F)(F)F)nc4ccccc34)cc2)c1 | 19.9% (inactive) | 
31 | CN1CC[C@H](c2c(O)cc(O)c3c(=O)cc(-c4ccccc4Cl)oc23)[C@H](O)C1 |  | 31.6 µM (active)
32 | O=C(CSc1ncc(CO)n1Cc1ccc(Cl)cc1)NCc1ccc(F)cc1 | -15.8% (inactive) | 
33 | COc1ccc(C2Nc3ccccc3C(=O)N2Cc2ccco2)cc1COc1cccc(NC(C)=O)c1 (stereo unspecified) | -15% (inactive) | 
34 | Cc1cccc2nc(-c3ccc(Cl)s3)c(Nc3ccc4c(c3)OCCO4)n12 |  | 1.78 µM (active)
35 | COc1ccc(Cn2ccn(Cc3cccc(OC)c3)c(=O)c2=O)cc1 | -0.407% (inactive) | 
36 | Cc1c(C)n(Cc2ccc(Cl)cc2)c2ccc(C(=O)N3CCN(c4ccccc4F)CC3)cc12 | 13% (inactive) | 
37 | O=c1c2ccccc2nc2sc(Nc3ccc(Oc4ccccc4)cc3)nn12 | 6.69% (inactive) | 
38 | CC(C)(O)c1ccccc1CC[C@H](SCC1(CC(=O)O)CC1)c1cccc(/C=C/c2ccc3ccc(Cl)cc3n2)c1 | 1.1% (inactive) | 
39 | Cc1cn([C@H]2C[C@H](N[S+](=O)([O-])Cc3ccc(Cl)cc3)[C@@H](CO)O2)c(=O)[nH]c1=O |  | inactive
40 | COc1ccc(C[C@H](C(=O)O)N2C(=O)c3ccc(C(=O)O)cc3C2=O)cc1 | 0.148% [at 57.5 µM] (inactive) | 
41 | Cc1noc(C)c1-c1ccc2ncnc(NCc3ccc(F)c(F)c3)c2c1 | -0.636% (inactive) | 
42 | O=C(NCCc1nc2ccccc2n1CCOc1cccc(Br)c1)C1CCCCC1 | -15.1% [at 57.5 µM] (inactive) | 
43 | CCOC(=O)C1CCN(C(=O)C(C)(C)NC(=O)Nc2ccc(F)c(F)c2)CC1 | 15.5% (inactive) | 
44 | CCN(CC)c1ccc(NC(=O)CN(C)Cc2c(O)ccc3ccccc23)cc1 | 12.2% (inactive) | 
45 | COc1cccc(OC2=NS(=O)(=O)c3ccccc32)c1 | -0.822% (inactive) | 
46 | COC(=O)c1ccc(NC(=O)c2cc(-c3ccc(C)c(C)c3)nc3ccccc23)cc1 | 4.26% (inactive) | 

Source: PubChem BioAssay AID1645870 (National Center for Advancing Translational Sciences (NCATS), 2021)
